Hit rate of the full screen: of about 39,000 compounds, about 1,500 (3.8%) were called active. Only a selection was taken, and actives are over-represented in it overall.

Consider 66 compounds from the antibiotic and cytotoxicity screens of Wong et al. (2023).

This assay concerns HSkMC (human skeletal muscle cells). In words: cytotoxicity call (relative viability < 0.9). Particulars: 10 µM.
Consider `COCC#Cc1cnc2c(c1)C(=O)N([C@H](C)CO)C[C@H](C)[C@H](CN(C)C(=O)Nc1ccccc1OC)O2`, for which the cytotoxicity call was “inactive”.

`COc1ccc(CN(C)C[C@H]2OCCCC[C@@H](C)Oc3ccc(NC(=O)Cc4ccccc4)cc3C(=O)N([C@H](C)CO)C[C@@H]2C)cc1`: the cytotoxicity call is “inactive”.

Regarding `CN(C)CC(=O)N[C@@H]1CC[C@H](CC(=O)NCCN2CCCCC2)O[C@H]1CO`, the cytotoxicity call was “inactive”.

For `C[C@@H]1CN([C@@H](C)CO)C(=O)c2cc(NC(=O)CCC(F)(F)F)ccc2O[C@@H](C)CCCCO[C@@H]1CN(C)S(=O)(=O)c1ccc(F)cc1`, the cytotoxicity call is “inactive”.

On to `C1CCC(C(C[C@H]2CCCCN2)C2CCCCC2)CC1`, for which the cytotoxicity call is “inactive”.

Regarding `COc1ccc(NC(=O)Nc2cccc3c2O[C@H](CN(C)C(=O)Nc2ccc(C(F)(F)F)cc2)[C@@H](C)CN([C@@H](C)CO)C3=O)cc1`, the cytotoxicity call was “inactive”.

For the compound `C[C@@H]1CN([C@@H](C)CO)C(=O)c2cccc(NS(=O)(=O)c3ccc(Cl)cc3)c2O[C@H]1CN(C)C(=O)Nc1ccc(C(F)(F)F)cc1`, the cytotoxicity call was “inactive”.

With `Cn1nnc(NCc2ccccc2)n1`, the cytotoxicity call was “inactive”.

As for `Cc1noc(C)c1S(=O)(=O)N(C)C[C@H]1OCc2cnnn2CCCC(=O)N([C@H](C)CO)C[C@H]1C`, the cytotoxicity call is “inactive”.

On to `CC(C)(C)S(=O)N1Cc2cc(C(=O)Nc3ccc(-c4ccccc4)cc3)nc(-c3cccc(-c4cccc(F)c4)c3)c2[C@@H]1CCO` (stereo partly specified), for which the cytotoxicity call was “active”.

`Cc1ccc(S(=O)(=O)Nc2ccc3c(c2)C(=O)N([C@H](C)CO)C[C@H](C)[C@@H](CN(C)Cc2ccc(C(F)(F)F)cc2)OCCCC[C@H](C)O3)cc1`: the cytotoxicity call is “inactive”.

For `Cc1ccccc1S(=O)(=O)N1C[C@@H](O)COC[C@H]2O[C@H](CC(=O)N3CCOCC3)CC[C@@H]21`, the cytotoxicity call was “inactive”.

For the compound `C[C@@H]1CCCCO[C@@H](CN(C)CC2CCCCC2)[C@H](C)CN([C@H](C)CO)C(=O)c2cc(NC(=O)Nc3cccc4ccccc34)ccc2O1`, the cytotoxicity call is “active”.

With `COc1ccc(S(=O)(=O)N(C)C[C@@H]2Oc3ccc(NC(=O)c4ccncc4)cc3CC(=O)N([C@@H](C)CO)C[C@H]2C)cc1`, the cytotoxicity call is “inactive”.

Regarding `O=C1CN(S(=O)(=O)Cc2ccccc2)C[C@@H]2[C@H](c3ccc(C#Cc4cccc(F)c4)cc3)[C@H](CO)N12`, the cytotoxicity call is “inactive”.

In the case of `COc1ccc(NC(=O)N(C)C[C@@H]2Oc3c(NC(=O)C4CC4)cccc3C(=O)N([C@@H](C)CO)C[C@@H]2C)cc1`, the cytotoxicity call was “inactive”.

As to `COC[C@H]1CN(C)N=C(C2CC2)O1`, the cytotoxicity call is “inactive”.

With `NC(=O)c1ccc2nc(-c3ccc(C4(N)CCC4)cc3)c(-c3ccccc3)n2n1`, the cytotoxicity call was “inactive”.

With `CCN1C(=O)CS/C1=N\N1CCOCC1`, the cytotoxicity call is “inactive”.

Regarding `C[C@@H]1CN([C@H](C)CO)C(=O)c2cccc(NC(=O)c3ccc(-c4nccs4)cc3)c2O[C@H]1CN(C)Cc1ccccc1`, the cytotoxicity call is “inactive”.

`COc1ccc(S(=O)(=O)Nc2ccc3c(c2)C(=O)N([C@@H](C)CO)C[C@@H](C)[C@@H](CN(C)S(C)(=O)=O)O3)cc1`: the cytotoxicity call was “inactive”.

In the case of `COc1ccc2c3c([nH]c2c1)[C@H](CO)N(C[C@]13CCN(CC1)Cc1cc(on1)-c1ccccc1)C(=O)Nc1ccc(cc1)F`, the cytotoxicity call is “active”.

Take `O=C(N[C@@H]1CC=CC[C@H](CC(=O)N(CCO)Cc2ccccc2)C(=O)NC[C@H](c2ccccc2)OC1=O)OCC1c2ccccc2-c2ccccc21`: the cytotoxicity call was “inactive”.

With `C[C@H](CO)N1C[C@H](C)[C@H](CN(C)C(=O)C2CCCCC2)OCCCC[C@H](C)Oc2ccc(NS(=O)(=O)c3ccc(Cl)cc3)cc2C1=O`, the cytotoxicity call is “inactive”.

Regarding `C[C@H](CO)N1C[C@H](C)[C@H](CN(C)S(C)(=O)=O)Oc2ccc(NC(=O)Nc3ccc(C(F)(F)F)cc3)cc2CC1=O`, the cytotoxicity call was “inactive”.

For the compound `C[C@H]1CN([C@@H](C)CO)S(=O)(=O)c2ccc(C#Cc3ccncc3)cc2O[C@@H]1CN(C)S(=O)(=O)c1ccc(F)cc1`, the cytotoxicity call was “active”.

As for `Cc1noc(C)c1NC(=O)N(C)C[C@H]1Oc2ccc(NS(=O)(=O)c3cn(C)cn3)cc2CC(=O)N([C@H](C)CO)C[C@H]1C`, the cytotoxicity call was “inactive”.

Consider `CCCNC(=O)Nc1ccc2c(c1)OC[C@@H](C)N(C(=O)C1CCOCC1)C[C@@H](C)[C@@H](OC)CN(C)C2=O`, for which the cytotoxicity call is “inactive”.

`CCC(=O)Nc1ccc2c(c1)OC[C@@H](C)N(C(=O)CN1CCOCC1)C[C@H](C)[C@H](OC)CN(C)C2=O`: the cytotoxicity call is “inactive”.

Consider `C[C@H](CO)N1C[C@H](C)[C@H](CN(C)C(=O)Nc2ccccc2C(F)(F)F)OCc2cnnn2CCCC1=O`, for which the cytotoxicity call was “inactive”.

As for `NCc1cn(-c2ccccc2)nc1C12CC3CC(CC(C3)C1)C2`, the cytotoxicity call was “active”.

With `Cc1noc(C)c1S(=O)(=O)N(C)C[C@H]1OCCCC[C@H](C)Oc2ccc(NC(=O)Nc3ccccc3)cc2C(=O)N([C@H](C)CO)C[C@@H]1C`, the cytotoxicity call was “active”.

In the case of `COc1ccc(C#Cc2ccc3c(c2)O[C@@H](CN(C)C(C)=O)[C@@H](C)CN([C@H](C)CO)S3(=O)=O)cc1`, the cytotoxicity call is “inactive”.

As for `C[C@@H]1CCCCO[C@H](CN(C)Cc2ccc(C(=O)O)cc2)[C@H](C)CN([C@@H](C)CO)C(=O)c2cc(NS(=O)(=O)c3ccc(F)cc3)ccc2O1`, the cytotoxicity call was “inactive”.

On to `Cc1nn(C)cc1NC(=O)C[C@@H]1CC[C@H]2[C@H](COc3ccc(NC(=O)C4CCOCC4)cc3C(=O)N2C)O1`, for which the cytotoxicity call is “inactive”.

As for `C[C@H]1CN([C@@H](C)CO)C(=O)Cc2cc(NS(=O)(=O)c3ccccc3)ccc2O[C@@H]1CN(C)Cc1ccc(-c2ccccc2)cc1`, the cytotoxicity call was “active”.

As to `C[C@@H]1CN([C@H](C)CO)C(=O)Cc2cc(NC(=O)Nc3ccccc3)ccc2O[C@H]1CN(C)Cc1ccc(Cl)c(Cl)c1`, the cytotoxicity call was “active”.

For `Cc1ccccc1S(=O)(=O)N1C[C@H](O)COC[C@H]2O[C@@H](CC(=O)NCc3ccccc3Cl)CC[C@@H]21`, the cytotoxicity call was “inactive”.

On to `COc1ccc(NC(=O)Nc2cccc3c2O[C@@H](CN(C)Cc2ccc(C(F)(F)F)cc2)[C@@H](C)CN([C@H](C)CO)C3=O)cc1`, for which the cytotoxicity call was “inactive”.

With `COC1C=COC2(C)Oc3c(C)c(O)c4c(O)c(c(C=NN5CCN(C6CCCC6)CC5)c(O)c4c3C2=O)NC(=O)C(C)=CC=CC(C)C(O)C(C)C(O)C(C)C(OC(C)=O)C1C` (stereo unspecified), the cytotoxicity call is “inactive”.

In the case of `C[C@H](CO)N1C[C@H](C)[C@H](CN(C)Cc2ccc(F)cc2)Oc2cc(C#CC(C)(C)O)ccc2S1(=O)=O`, the cytotoxicity call was “inactive”.

Turning to `CC1=CC(=O)c2ccccc2C1=O`, the cytotoxicity call was “inactive”.

Take `CC(/C=C/C(=O)NO)=C\c1ccccc1OCc1cn(-c2cccc(N(S(=O)(=O)c3ccc(C)cc3)S(=O)(=O)c3ccc(C)cc3)c2)nn1`: the cytotoxicity call is “active”.

Regarding `N#Cc1cc(F)cc(Oc2ccc(S(=O)(=O)C(F)F)c3c2CC(F)(F)[C@@H]3O)c1.N#Cc1cc(F)cc(Oc2ccc(S(=O)(=O)C(F)F)c3c2CC(F)(F)[C@H]3O)c1`, the cytotoxicity call is “inactive”.

As to `COc1ccc(NC(=O)Nc2ccc3c(c2)C(=O)N([C@H](C)CO)C[C@H](C)[C@H](CN(C)Cc2ccc(Cl)c(Cl)c2)OCCCC[C@H](C)O3)cc1`, the cytotoxicity call was “active”.

Regarding `C[C@@H]1CCCCO[C@H](CN(C)S(=O)(=O)c2cn(C)cn2)[C@@H](C)CN([C@H](C)CO)C(=O)c2cc(NS(=O)(=O)c3ccc(F)cc3)ccc2O1`, the cytotoxicity call was “inactive”.

Regarding `C[C@@H]1CCCCO[C@@H](CN(C)C(=O)Nc2ccc(C(F)(F)F)cc2)[C@@H](C)CN([C@H](C)CO)C(=O)c2cc(NC(=O)c3ccccc3)ccc2O1`, the cytotoxicity call was “inactive”.

Regarding `CN1C(=O)c2cc(NC(=O)Nc3ccccc3F)ccc2OC[C@@H]2O[C@H](CC(=O)NCc3ccc(-c4ccccc4)cc3)CC[C@H]21`, the cytotoxicity call is “inactive”.

Take `C[C@@H]1CN([C@H](C)CO)C(=O)Cc2cc(NC(=O)Nc3ccc4c(c3)OCO4)ccc2O[C@@H]1CN(C)Cc1ccc(Cl)c(Cl)c1`: the cytotoxicity call is “active”.

In the case of `C[C@@H]1CN([C@H](C)CO)C(=O)Cc2cc(NC(=O)Cc3ccccc3)ccc2O[C@H]1CN(C)C(=O)Nc1cccc2ccccc12`, the cytotoxicity call was “inactive”.

`COc1cc(C(=O)NC2CCN(C)CC2)ccc1Nc1ncc2c(n1)N(C1CCC(O)CC1)CCC(=O)N2C` (stereo unspecified): the cytotoxicity call was “inactive”.

As for `C[C@@H]1CN([C@@H](C)CO)C(=O)c2cc(NS(=O)(=O)c3ccc(F)cc3)ccc2O[C@@H](C)CCCCO[C@H]1CN(C)C(=O)Nc1cccc2ccccc12`, the cytotoxicity call was “inactive”.

Turning to `C[C@H](CO)N1C[C@H](C)[C@H](CN(C)Cc2ccc(-c3ccccc3)cc2)Oc2ccc(NC(=O)C3CCCCC3)cc2CC1=O`, the cytotoxicity call is “inactive”.

As for `C[C@H](CO)N1C[C@H](C)[C@H](CN(C)Cc2ccc3c(c2)OCO3)OCCCC[C@H](C)Oc2ccc(NC(=O)Nc3ccc(C(F)(F)F)cc3)cc2C1=O`, the cytotoxicity call was “active”.

For `C[C@H](CO)N1C[C@H](C)[C@H](CN(C)Cc2ccccc2F)Oc2cc(C#CCN(C)C)ccc2S1(=O)=O`, the cytotoxicity call is “inactive”.

Turning to `CO[C@@]1(NC(=O)[C@@H](C(=O)O)c2ccc(O)cc2)C(=O)N2C(C(=O)O)=C(CSc3nnnn3C)CO[C@@H]21`, the cytotoxicity call was “inactive”.

Regarding `Cn1c(=O)c(F)c(Nc2ccc(I)cc2F)c2c(=O)n(C[C@@H](O)CO)cnc21`, the cytotoxicity call is “active”.

`O=C(Nc1cccc2cccnc12)[C@H]1[C@@H](c2ccc(Br)cc2)CC(=O)N1C(=O)OCc1ccccc1`: the cytotoxicity call was “inactive”.

On to `C[C@H]1CN([C@@H](C)CO)C(=O)c2c(c3ccccc3n2C)-c2ccccc2CO[C@@H]1CN(C)Cc1ccc(-c2ccccc2)cc1`, for which the cytotoxicity call was “inactive”.

In the case of `C[C@@H]1CN([C@@H](C)CO)C(=O)c2cc(NC(=O)Cn3cnnn3)ccc2O[C@@H]1CN(C)Cc1ccccc1`, the cytotoxicity call is “inactive”.

Take `Cc1cnc2c(c1NCCN(C)C)c(=O)n(C)c(=O)n2C`: the cytotoxicity call is “inactive”.

Take `C[C@H]1CN([C@@H](C)CO)C(=O)c2cccc(NC(=O)Nc3ccccc3)c2O[C@@H]1CN(C)Cc1ccc(Cl)c(Cl)c1`: the cytotoxicity call is “active”.

In the case of `COc1ccc(S(=O)(=O)N(C)C[C@@H]2Oc3c(NS(=O)(=O)c4ccc(C)cc4)cccc3C(=O)N([C@@H](C)CO)C[C@H]2C)cc1`, the cytotoxicity call is “inactive”.

Turning to `O=C1O[C@H](c2ccccc2)[C@H](c2ccccc2)N2[C@H]1[C@@H](C(=O)NC[C@@H](O)c1ccccc1)[C@]1(C(=O)Nc3ccc(C#CC4(O)CCCCCC4)cc31)[C@H]2c1ccccc1OCCO`, the cytotoxicity call is “inactive”.

For the compound `COc1ccc(NC(=O)N(C)C[C@H]2OCCCC[C@H](C)Oc3ccc(NC(=O)C4CCCCC4)cc3C(=O)N([C@@H](C)CO)C[C@H]2C)cc1`, the cytotoxicity call was “inactive”.

Regarding `CCCCOCCOc1ccc(-c2ccc3c(c2)/C=C(/C(=O)Nc2ccc([S@@](=O)Cc4cncn4CCC)cc2)CCCN3CC(C)C)cc1`, the cytotoxicity call is “active”.
